In paper PMC7819943, “Rice protein-binding microarrays: a tool to detect cis-acting elements near promoter regions in rice” one finds binding signal data, which are given here for 43 sequences.

Whole data set: some 35,000 sequences, median “fluorescence intensity (a.u.)” near 10,000, cut for the highest 2% near 52,000. This is one part of a sample in which the highest values are shown more often than they occur.

The target of this experiment is T1, OsWOX13 (Oryza sativa, UniProt Q5QMM3 1-267).
T1 sequence: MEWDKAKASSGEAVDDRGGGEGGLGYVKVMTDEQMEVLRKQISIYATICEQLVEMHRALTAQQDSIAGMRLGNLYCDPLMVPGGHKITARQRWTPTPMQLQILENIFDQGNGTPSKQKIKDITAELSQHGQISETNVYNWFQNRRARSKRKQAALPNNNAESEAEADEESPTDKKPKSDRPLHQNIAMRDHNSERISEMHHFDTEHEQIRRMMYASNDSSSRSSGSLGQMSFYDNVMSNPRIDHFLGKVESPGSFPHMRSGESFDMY
The experiment in a line: protein-binding microarray (RPBM); PBS, 2% BSA, 51.3 ng/ul salmon testes DNA, 50 uM zinc acetate, 200 nM TF, 25 C, 1 h; high values mean tight binding. Conditions: protein: recombinant; tags: N-terminal polyhistidine and DsRed monomer fusion (pET32a); label: CyDye5-dUTP incorporated in the synthesized complementary strand; 3' TTTTT single-stranded linker to array surface; dsDNA, one strand shown. Put shortly:
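Binding signal is defined as the fluorescence intensity of each feature in arbitrary units, read on an Axon 4000B scanner. Transcription factors with N-terminal polyhistidine and DsRed fusions came from E. coli BL21-CodonPlus and were purified on Ni–NTA. They were incubated at 200 nM for 1 h at 25 °C on a custom Agilent array that had been made double-stranded with Cy5-dUTP, with 50 µM zinc acetate present, and the array was washed.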
In the case of “TGCCATTGTCAATCTCTCTGCTCTCCTCATGTAACTGATGCGGAGTCACCTAGTGCAG”, the binding signal is 3180 fluorescence intensity (a.u.).
In the case of “GTATGATTATCTTTCTTCGAGTAATTAACACGAAACGATGCGGAGTCACCTAGTGCAG” it was 40700 fluorescence intensity (a.u.).
With “TTTGATTTGATTTGATTTGATTGAATTAATTTGAGTCCGACGGAGTCACCTAGTGCAG”, the binding signal is 65400 fluorescence intensity (a.u.).
Regarding “TGCTTGTAATTTCTATAAAATTAGCAGTATTTTGATGCTACGGAGTCACCTAGTGCAG”, the binding signal was 9240 fluorescence intensity (a.u.).
Regarding “CAATTGTGAAATAATTAATTAAATTATCATTAAGCCCCAACGGAGTCACCTAGTGCAG”, the binding signal is 30300 fluorescence intensity (a.u.).
Consider “CGTCTACCGTGATTGTTTCGATACAATTGTGTGCAAGTTACGGAGTCACCTAGTGCAG”, for which the binding signal is 21200 fluorescence intensity (a.u.).
With “TATTAGATTGGCTATAGATGAATTGGAGCTAGTAGTTGGCCGGAGTCACCTAGTGCAG”, the binding signal was 46700 fluorescence intensity (a.u.).
The value for “TAATCATGTTAAATTGATGTTATTAGATTTATCATTAAACCGGAGTCACCTAGTGCAG” was 14900 fluorescence intensity (a.u.); that for “GTGCATTATCGATCATAATTAGCAGGTGAGAGATATTTAACGGAGTCACCTAGTGCAG” was 4060 fluorescence intensity (a.u.); that for “GCTTTCAATAAAACTTCATTAATTGAGGCTAAAATGTTACCGGAGTCACCTAGTGCAG” was 5100 fluorescence intensity (a.u.).
Consider “TTCTAATAATTTGATATTAGGTCATTCCCTAATATTCGTGCGGAGTCACCTAGTGCAG”, for which the binding signal was 25000 fluorescence intensity (a.u.).
With “TCTGATTGGTACATGCTCACCTGGTTGGCTGGTTCTTCAGCGGAGTCACCTAGTGCAG”, the binding signal was 53800 fluorescence intensity (a.u.).
Regarding “TAAGCCTAATTAGTCTATGATTAGCCATAAGTGCTACAGTCGGAGTCACCTAGTGCAG”, the binding signal was 37800 fluorescence intensity (a.u.).
As for “TGTTTTCCTAAGTGATTGGTGGGAAACCTCGTAGGATAAGCGGAGTCACCTAGTGCAG”, the binding signal was 9180 fluorescence intensity (a.u.).
“TTTGATTTGTTAATCCAGCTAGTCGTGGGGAATAGTGAAGCGGAGTCACCTAGTGCAG”: the binding signal was 42700 fluorescence intensity (a.u.).
In the case of “GTAATTGACAACTGACAACCGACAGTTATTGACTCATTCCCGGAGTCACCTAGTGCAG”, the binding signal was 54900 fluorescence intensity (a.u.).
Take “TTAATTACAAATTGATTTGATCACGTAGATAATTACATCACGGAGTCACCTAGTGCAG”: the binding signal is 62000 fluorescence intensity (a.u.).
For the sequence “ATCCTTATTTGATTCCTGATCAAATTAATACTGCTGCTTTCGGAGTCACCTAGTGCAG”, the binding signal was 3200 fluorescence intensity (a.u.).
In the case of “TGATTAAATATAACTAAACTGTCAACGACATAATGCATTACGGAGTCACCTAGTGCAG” it was 3470 fluorescence intensity (a.u.).
In the case of “ATTACATACCTGATTGAGTTGGTACTACAAGGCAGGGAGCCGGAGTCACCTAGTGCAG” it was 16400 fluorescence intensity (a.u.); in that of “CGAATTAACTAGATCATATTACTCTTTCATGCAATAAACACGGAGTCACCTAGTGCAG”, 4320 fluorescence intensity (a.u.); in that of “CTCCTTACAAATTTTGAAGATAATTTCGTAACACTTGGGGCGGAGTCACCTAGTGCAG”, 7610 fluorescence intensity (a.u.).
Regarding “TACATACAAGTTACAGTGTAATTACACTACGATTGTACTACGGAGTCACCTAGTGCAG”, the binding signal is 3630 fluorescence intensity (a.u.).
Take “GACACTGGGTAAATTATTCAATTCTAACTAAATTATATGACGGAGTCACCTAGTGCAG”: the binding signal was 4590 fluorescence intensity (a.u.).
Consider “TTCTGATTGATGTCAGGAGTGGCGTGCGTACCAGTGCTGTCGGAGTCACCTAGTGCAG”, for which the binding signal was 58100 fluorescence intensity (a.u.).
As for “ACAAAACCAACTAATTAGGCAGGCAGCCATTTACCTCCATCGGAGTCACCTAGTGCAG”, the binding signal is 5480 fluorescence intensity (a.u.).
As to “GATACTAATTATAAATATTAAGTGTAGACTATTAATAAAACGGAGTCACCTAGTGCAG”, the binding signal was 6430 fluorescence intensity (a.u.).
The value for “TTTATTTAATTGATTCGATGAACTTTGTGCCATTAAAATTCGGAGTCACCTAGTGCAG” was 35000 fluorescence intensity (a.u.).
Consider “GCGTAATAGTAATAATTGATTAATGGTGACACGAGAAGGACGGAGTCACCTAGTGCAG”, for which the binding signal is 46600 fluorescence intensity (a.u.).
“GCTCTGATTAATTTCAAACTTCGATTATGGACTAGTCAACCGGAGTCACCTAGTGCAG”: the binding signal is 53400 fluorescence intensity (a.u.).
In the case of “GTAGCAATCAAATATGGGCCGGTCAATTGTTCGCGGTAGACGGAGTCACCTAGTGCAG”, the binding signal is 4130 fluorescence intensity (a.u.).
In the case of “ATCCAATCATACTCCAAGATCTGAAGAGAAGGAGGGATTGCGGAGTCACCTAGTGCAG” it was 11900 fluorescence intensity (a.u.).
As to “ATCGTGATTGATGGCATTGGTATAGATTTCGAGCATTGGCCGGAGTCACCTAGTGCAG”, the binding signal is 63900 fluorescence intensity (a.u.).
Regarding “CTCCGGTTTAATTTTAATTGATGTTTTGGACAATGGCACGCGGAGTCACCTAGTGCAG”, the binding signal is 44900 fluorescence intensity (a.u.).
Take “CCAGTGATCAATTTAGCTCCATTTCACTAGTGCAATCTGTCGGAGTCACCTAGTGCAG”: the binding signal was 9160 fluorescence intensity (a.u.).
The value for “AACGCAATCAGTGGGAGATCAATCGCAAAATCACCATCATCGGAGTCACCTAGTGCAG” was 11000 fluorescence intensity (a.u.); that for “CTGTTCACACGGATTGATCATTGATGGATCCATGCTGATGCGGAGTCACCTAGTGCAG” was 9220 fluorescence intensity (a.u.).
Take “ATCAAATCAATAATTGAATATATTTTCATAATAAATTTGTCGGAGTCACCTAGTGCAG”: the binding signal is 29400 fluorescence intensity (a.u.).
For “AAGGTTAATTGGATCCATGCCACGCGAATTGTGGCAAATCCGGAGTCACCTAGTGCAG”, the binding signal was 22100 fluorescence intensity (a.u.).
With “TACGTGTGTTGATTTCCGTGACATATGCATAAATTTCTTTCGGAGTCACCTAGTGCAG”, the binding signal is 3870 fluorescence intensity (a.u.).
In the case of “TAACTAATTATTAATTGTTTTCCTATCATTTGATTCATTGCGGAGTCACCTAGTGCAG”, the binding signal was 53200 fluorescence intensity (a.u.).
In the case of “TCGTTGTAATAATTTGATTTCTTTTGCAGACGGTCTTTATCGGAGTCACCTAGTGCAG”, the binding signal was 5300 fluorescence intensity (a.u.).
In the case of “ATTGATTGATCAAGACTGCATGGCAATACTCGACGTGCTGCGGAGTCACCTAGTGCAG”, the binding signal is 64800 fluorescence intensity (a.u.).
